# Screens (PubChem)
# Sampled rows, rich in hits. Any-hit rate of the full collection: about 0.93%.
# CDC25B-CDK2 inh = human CDC25B-CDK2/CyclinA binding inhibition. HTRF CDC25B-CDK2/CyclinA binding, anti-His/anti-Flag; hits give high values. 94,000 compounds, 0.72% hits. AID 1259370. P30305+P24941. z-score (test concentration not listed); in the data active = z-score above about 3.2
# HIV TAR-Tat = HIV-1 TAR-Tat binding disruption | HIV-1 TAR RNA, Tat peptide displacement FRET; hits give high values | z-score (no concentration beside the values) | 100,000 compounds, 0.6% hits | AID 1259389; active = z-score of 3 or more in at least 2 runs
# The depositor's hits bear a star; nt = not tested or not shown.
SMILES,CDC25B-CDK2 inh,HIV TAR-Tat
Cc1ccc2c(=O)c(C(=O)O)c[nH]c2n1,1.51,19.6*
CCOc1ccc(CN(CCc2ccc3c(c2)OCO3)Cc2cccnc2)cc1,15.8*,0.9
Cc1nc(-n2[nH]c(C)c(CC(=O)N3CCCCC3)c2=O)sc1C,-2.31,-0.36
CCN(CC)c1ccc(CNCCSc2nnnn2C)cc1,-1.07,0.65
CCOC(=O)c1nc2ccccc2nc1C,nt,1.52
O=c1ccc(-c2ccc(S(=O)(=O)Nc3ccc(Cl)cc3F)o2)n[nH]1,nt,2.11
CC1=C(c2ccc(C)cc2)S(=O)(=O)N=C1Nc1ccc(F)cc1F,-0.66,1.04
CNC(=O)N1CCN(S(=O)(=O)c2ccc3c(ccn3C)c2)CC1,nt,1.33
CCOC(=O)N1CCC(NC(=O)Cc2sc(C)nc2-c2cccs2)CC1,-1.14,0
Cc1cc(C)c(-c2c(Nc3ccc(C)c(N(C)C)c3)c(=O)c2=O)cc1C,nt,-0.91
Cc1ccc(Cn2c(/C=C/c3ccco3)nc3ccccc32)cc1,3.56*,-0.25
CCN(CC)C(=O)c1oc2ccccc2c1NC(=O)C(C)(C)C,nt,0.42
OCC1O[C@H](O)C(Cl)C(O)C1O (stereo partly specified),-2.64,nt
CCOC(=O)c1[nH]c(C)c(S(=O)(=O)N2CCc3ccccc3C2)c1C,nt,-0.19
c1coc(-c2nc3ccccc3nc2-c2ccco2)c1,-0.23,nt
O=S(=O)(c1cccc2nsnc12)N1CCN(Cc2noc3ccccc23)CC1,nt,2.36
Cc1nnc(SCC(=O)Nc2ncc3c(n2)CC(c2ccco2)CC3=O)s1 (stereo unspecified),4.23,-1.45
COc1cc(C2CC(=O)Nc3nc(N)[nH]c(=O)c32)ccc1O (stereo unspecified),-1.86,-1.22
CC1=C(c2ccc(Cl)cc2)S(=O)(=O)N=C1N1CCc2ccccc21,-2.82,0.52
CCC1CCCCN1CCCNC(=O)C1CCCN(S(=O)(=O)N2CCCCC2)C1 (stereo unspecified),nt,4.48*
O=C1c2ccccc2-c2onc3c(N4CCOCC4)cc(Nc4ccc5c(c4)OCCO5)c1c23,1.68,-6.16
C#CC[n+]1cccc2cc(O)ccc21,5.17*,nt
CC1CCCC(NC(=O)CN2C(=O)COc3ccc(S(=O)(=O)N4CCCC4)cc32)C1C (stereo unspecified),nt,2.09
Cn1c(=O)c(=O)n(C)c2cc(S(=O)(=O)CCC(=O)Nc3ccc(F)cc3F)ccc21,0.15,0.64
CC(C)N(C(=O)Cn1c(C2CC(=O)N(c3ccc(Cl)cc3)C2)nc2ccccc21)c1ccccc1 (stereo unspecified),-1.6,0.62
SMILES,CDC25B-CDK2 inh,HIV TAR-Tat
O=C1COc2cc(-c3c(N4CCCC4)c(=O)c3=O)ccc2N1,nt,11*
Cc1ccc2c(c1)N(C)/C(=C/c1sc3ccccc3[n+]1CCO)S2,-1.87,4.27*
Cc1ccc(C(=O)CSc2n[nH]c(-c3ccco3)n2)cc1C,-4.07,14.7*
CC(C)=CCC/C(C)=C/CC/C(C)=C/CO,nt,0.89
CC(=O)Nc1ccc(NC(=O)c2nccnc2C(=O)O)cn1,11.4*,nt
O=c1[nH]c(SCc2ccccc2F)nc2c1CCC2,-1.69,0.61
Cc1ccc(CNC(=O)Cn2ncn3c(c(-n4cccc4)c4c5c(sc43)CCCC5)c2=O)cc1,0.9,11.7*
Cc1ssc(=S)c1-c1ccccc1,5.7*,nt
O=C(CSCc1cnn(-c2ccccc2)c1-n1cccc1)N1CCN(C2CCCCC2)CC1,-1.63,0.55
O=c1[nH]c(-c2ccccn2)nc2c1Cc1cc(F)ccc1O2,-0.68,1.96
CCn1nc(-c2ccccc2Br)nc2c(=O)n(C)c(=O)nc1-2,11.5*,0.43
Cc1ccc(C2CC(=O)N3CN(C)CSC3=C2C#N)cc1 (stereo unspecified),0.82,0.37
CCOc1ccc(C2CC(=O)N3CN(C4CCCC4)CSC3=C2C#N)cc1 (stereo unspecified),1.92,2.27
CN(C)CCNc1cc(N2CCCCC2)c2noc3c2c1C(=O)c1ccccc1-3,6.16*,16.5*
Cc1ccc2c(ccc(/C=C3\Sc4ccccc4N3C)[n+]2C)c1,0.39,-9.18
COc1ccc(OC)c(C2CC(=O)N3CN(C4CCCCC4)CSC3=C2C#N)c1 (stereo unspecified),5.35*,-0.96
C=CCN1C(C(=O)c2ccccc2)=C(NC(=O)c2ccccc2)c2ccccc2S1(=O)=O,-0.17,0.69
Cc1c2c(=O)n(-c3nc4ccccc4s3)[nH]c2cc(=O)n1Cc1ccc(C(=O)O)cc1,13.3,23.9*
Cc1nc2ccc(-c3nc4ccc(N)cc4[nH]3)cc2[nH]1,4.99*,nt
O=C(CC1(O)C(=O)Nc2ccc(Br)cc21)c1ccccc1F (stereo unspecified),nt,1.74
O=C(Nc1ccc(S(=O)(=O)N2CCN(c3ccccc3)CC2)cc1)N1CCCC1,nt,1.02
O=C1N(Cc2ccccc2F)c2ccccc2S(=O)(=O)N1Cc1ccccc1,nt,3.2
O=C(CSc1ccsc1[N+](=O)[O-])Nc1cccc(F)c1,-2.79,5.23*
Cc1nc2ccccc2c2c1C(=O)N(CC(C)C)C2=O,-0.98,-0.86
O=C1c2ccc(Cl)c3c(N4CCSCC4)ccc(c23)C(=O)N1c1ccccc1,0.66,nt
SMILES,CDC25B-CDK2 inh,HIV TAR-Tat
O=C(c1ccccc1)N1CCn2c1nc1ccccc1c2=O,2.45,1
Cc1ccc(Nc2nc(-c3ccc(O)c(O)c3)cs2)nc1,-1.12,15.5*
O=C(O)c1cc(=O)c2cccc(O)c2[nH]1,nt,5.31*
O=c1cc2nc(-c3cccs3)nc(SCc3ccc(Br)cc3)n2[nH]1,nt,27.3*
OCCNc1cc(-c2ccccc2)ncn1,-0.22,1.44
Nc1ccc(-c2nc3ccc(N)cc3s2)cc1,-3.86,1.76
CCOc1cc(C2CC(=O)N3CN(c4ccc(OC)cc4OC)CSC3=C2C#N)ccc1O (stereo unspecified),3.12*,-1.13
Clc1ccc(OCCn2c(/C=C/c3ccco3)nc3ccccc32)cc1,0.11,-5.79
CSc1ccc(/C=C/c2nc(=O)c3ccccc3o2)cc1,-0.74,-0.65
Cc1cccc(Nc2nc(-c3ccncc3)cs2)n1,-0.7,2.47
O=C(O)/C=C/c1ccc(O)c(O)c1,-1.56,5.35
COc1ccccc1/C=C/c1nn2c(Cc3ccccc3)nnc2s1,0.3,2.51
O=C(O)CSCC(=O)Nc1nc(SCc2ccc(Cl)cc2)n[nH]1,6.97*,nt
Cc1ccccc1-n1cc(-c2ccccc2)c2c(N3CCCC3)ncnc21,-1.19,0.4
Cc1ccc2c(c1)-c1cc(C)nn1C(c1cccc(O)c1O)N2 (stereo unspecified),1.81,18.8*
Nc1ccc(-c2nc3cc4sc(-c5ccc(N)cc5)nc4cc3s2)cc1,4.5*,35.5*
CC(C)CNC(=O)c1c(O)nc2ccccn2c1=O,-1.97,0.72
CC(C)N1CCn2c(nc3cc(NC(=O)c4ccco4)ccc32)C1,10.3*,18.7*
C=Cc1ccc(CSc2nc3ccncc3[nH]2)cc1,0.76,0.11
Cc1ccc(-c2cc3c4c(C)n(Cc5ccccc5)c(C)c4c(C)nn3c2)o1,-1.43,-0.55
COCCn1c(C)cc(C(=O)C(=O)Nc2nnc(-c3cccs3)s2)c1C,-2.33,2.85
